Among the data in PubChem BioAssay AID1508600 (Functional Genomics Laboratory (NCATS/FGL), 2020) are z-score values, retold here.

Hit rate of the full screen: of about 53,000 sequences, about 3,700 (7%) were called active.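 Rule for the calls: active = gene knockdowns whose robust z-score for IL-1 alpha signal is at least 2 or at most -2, so actives lie on both sides; inactive = the rest.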 Shown is part of a subset that was picked to be rich in actives.

A short description of this experiment: Components of the Cytosolic LPS Sensing Pathway: Gene Identification via Genome-wide siRNA Screen. Conditions: RAW264.7 macrophages, IL-1a HTRF, actives lie on both sides, screened at 100 nM (by protocol), cells primed 5 h with Pam3CSK4 first. The text has this: Non-canonical inflammasome activation by cytosolic LPS is a critical component of the host response to Gram-negative bacterial infection, however we lack a comprehensive understanding of the cellular processes that control this pathway. Here we describe a genome-wide siRNA screen to identify genes regulating the mouse macrophage IL-1 alpha response to cytosolic LPS.
RAW264.7 cells were maintained in complete DMEM media, comprising DMEM with 4.5 g/L glucose, 10% FBS (Gemini Bio-Products, West Sacramento, CA), 2 mM Glutamine (Lonza) and 20 mM HEPES (Lonza), hereafter complete DMEM.
The RNAi screen was conducted in 384-well format using the Ambion Silencer Mouse Genome siRNA Library (#4391425), which consists of three unique, nonoverlapping, nonpooled siRNAs for each of 17,000 gene targets. siRNA reagents ([…]) were stamped into 384-well white flat-bottom microplates (Corning, 3570) using a Velocity11 VPrep liquid handling system (Agilent) integrated into a BioCel robotic platform (Agilent) in columns 1-22, leaving columns 23-24 empty for negative (Ambion, Negative control #1) and positive (mouse Casp4) controls, respectively. The median value of each plate's negative control column was used to normalize sample wells, and the positive control was used to assess transfection efficiency and assay performance.
Lipofectamine RNAiMAX Transfection Reagent ([…]; Invitrogen) was added in […] serum-free, antibiotic-free media to plate wells using a Thermo Scientific Matrix WellMate and Microplate Stacker. Plates were incubated for 45 min at room temperature to allow for the sufficient formation of siRNA-lipid complexes. Cells were seeded at a density of 1x10^4 cells per well in 20 microL media containing 20% (vol/vol) FBS without antibiotics. The final concentration of siRNA in each well was 100 nM. Cells were cultured for 48h at 37 degrees C in 5% CO2 before addition of […] of TLR ligand Pam3CSK4 for 5 hours. The medium was then removed, replaced with […] growth media and cell were transfected with […] of LipidA and TransIT-TKO (Mirus) for 24 hour. At the end of the LipidA treatment, […] of supernatant was transferred to a 384 Greiner Bio-one non-binding low volume plate and […] of IL-1a HTRF reagent (Cisbio, 62MIL1APEH) was added and incubated at room temperature overnight. The plates were read on an EnVision plate reader (PerkinElmer). Cell viability was measured by adding 20ul Cell Titer Glo to the original plate and running a luminescence read on the EnVision. The quantified IL-1a signal for each siRNA gene-targeted well was divided by the median of the negative control wells and multiplied by 100 to achieve a negative control normalized value for each well/siRNA. This normalized value was then used to generate a robust z-score by first taking the log of each value and then by subtracting the median and dividing by the […].
As to GCAGCACGAACUGAUGACGTT against Plcd3, the z-score was -2.18 (active).

On to GGUCGUUUCUAUGAUUGGCTT against Olfr589, for which the z-score was 0.568 (inactive). For UUUCGAGCUGAUCCAUGAGTT against Tbata, the z-score is 1.19 (inactive). For CCGACCAUCUGUGGAAAUATT against Samd5, the z-score was 0.227 (inactive). Regarding GGAGGUUCUACCCUGUUCATT against Actr1a, the z-score is 0.48 (inactive).

Regarding GGCCGAAAGAUAAAAACAGTT against Rad51d, the z-score was 0.173 (inactive).

With CCGUGAUAACAACAUUUGUTT against Olfr750, the z-score is -0.833 (inactive).

Turning to GCCACGAUAAUUCAGGAGUTT against Aurkc, the z-score was 2.27 (active). For the sequence GGAUGCUAGACUAAUACUATT against Slc25a32, the z-score is 1.3 (inactive).

Regarding GCCUGAGUUAUGUUUAAAGTT against Pgam5, the z-score is 0.00362 (inactive). The same measure for CGUUUGAUGAGACCAUGUATT against Vwf: -0.459 (inactive); for GGCUUUCCUUCGGAAGAAUTT against Abca14: -1.15 (inactive). On to GCUAACAAAUGUCAGCAUGTT against Popdc3, for which the z-score was 0.319 (inactive).

On to GGUUCACAAUGGAUUAUGATT against Lrrc25, for which the z-score was -1.68 (inactive). With GGAGCUGAGCAGUGAUGAATT against Snx29, the z-score was -2.08 (active). The same measure for “CGCAAUGUAUGAUUCAAUGTT against Mogat1”: 1.76 (inactive); for GUGGCAGCUGACAUGAAUGTT against Plac8: -0.138 (inactive); for GCUUCCUUCUUCUUGUCCATT against Vmn1r42: -0.475 (inactive). Take GGAGCUUUCUCAGAGGUGUTT against Camk1g: the z-score is -1.47 (inactive). For GGUAAGGAAAACAAAUAUGTT against En1 the value was 2.13 (active); for GGUCAUGCAAGACAAGAUCTT against Lrrc8c, 0.487 (inactive). GGAACAUUGAAAGGAUUAATT against Smc3: the z-score is -1.9 (inactive). Turning to GGUUGUGGUCUUUGUUCUGTT against Olfr923, the z-score was -1.11 (inactive). For GGGAUGUCUGUUGAAAUAATT against Prcc, the z-score is -0.422 (inactive). For GGAAGUGGAAGUUCUGAAGTT against Tsc22d1 the value was -0.886 (inactive).

As for GCAGGUGCCUUCAAAAACCTT against Pm20d2, the z-score was -0.926 (inactive). Take GCAACAGGUUAGAAUAGACTT against Scd3: the z-score is -1.36 (inactive). Turning to UAUUGUCACCGUCUUAGGCTT against Olfr1028, the z-score was -2.84 (active). As for GGACUUGCCACCCAGGAAATT against Apba3, the z-score is -0.175 (inactive).

On to GGGCCUCCUGUAAACAUCCTT against D630039A03Rik, for which the z-score was 0.884 (inactive).

Regarding GGAGGGUGAUCUCAUUGAATT against Prkd1, the z-score was 0.479 (inactive). Consider CGGAUUAGUAUAAAUGUAGTT against Prss16, for which the z-score is -0.109 (inactive). On to GCAGCAGUUGGCUAAAACATT against Bbof1, for which the z-score is -1.14 (inactive). For the sequence CCCUCCAUGGAAAUGACAUTT against Slit3, the z-score is 2.4 (active).

On to CCACUGAAGGAAGUUCGCUTT against Amer2, for which the z-score was 0.21 (inactive). For the sequence GGCAAUGGUUCAGCAGUGGTT against Eef1e1, the z-score is -0.564 (inactive).

Take CCUUCACAUAAGUUUCUGUTT against Nuak2: the z-score is 0.575 (inactive).

Turning to GGAGAUACUGAAAGAGGCCTT against C1qtnf12, the z-score is -1.25 (inactive). As to GGCGAAAAGCCGUUCCAUUTT against E430018J23Rik, the z-score is 0.664 (inactive). In the case of GCUGGUGUCUUAUGGCCUATT against 9130008F23Rik, the z-score was -2.02 (active).

Take CGGAUUAUUGGUUAGAAAUTT against C230013L11Rik: the z-score is 1.26 (inactive). For GGUCAAGAAAUGGGCAAGCTT against Arhgdib, the z-score was 1.14 (inactive).

As for GGAAAAAGACUUCUAUCACTT against Ly6g6g, the z-score was -2.03 (active). Turning to GGACAUGACCAAAAGGCUGTT against Zfp706, the z-score is 3.84 (active). Take GGCUUCUGUUUUUAUUUGUTT against Zbtb7c: the z-score was 1.07 (inactive). For the sequence GGACAUCUUUUCAAACGUGTT against Acap1, the z-score is -1.09 (inactive).

For the sequence GACAGUGAAGGCUUGCCAUTT against 1700019M22Rik, the z-score was -0.45 (inactive). On to GGUGCAAAUGUUCUCAUCUTT against Mfsd4b1, for which the z-score was 2.11 (active). For the sequence GGAAGAAUCGCUGCUACCGTT against Mrpl20, the z-score is 1.06 (inactive). Regarding GCUUGUUCACCCAGUUAUGTT against Hexdc, the z-score was 1.15 (inactive). As for GGACUGCCUUAUGCUACGATT against Setd5, the z-score is -0.44 (inactive).

Regarding GGAGAUGUGUUGAGUUUUCTT against Abcg2, the z-score is 4.47 (active). Consider GGAGAAAGACAUCAGAAAGTT against Rdh16f2, for which the z-score is 0.942 (inactive). Consider GCGAGAAUUGGACAAAUUATT against Acot12, for which the z-score was 0.784 (inactive). Turning to GCAGUACAUAGGACAAUACTT against Ccdc97, the z-score is 0.0835 (inactive). For GCCAGGCAAAUUACAUCGCTT against Shroom1 the value was 0.303 (inactive); for GGAGACUAUUUCAUCUACUTT against Tnfsf15, 0.347 (inactive); for CGACAUUUUACUAAGAGAUTT against Idnk, -0.895 (inactive). Consider CAGCAUCUUUGAUUGUCUGTT against Tssc4, for which the z-score is 2.15 (active). In the case of GGAAGGUGCUAAAAAUAUATT against Pdhx, the z-score is 0.23 (inactive). With GGACUUCUUACUGGAAUCATT against Slc5a12, the z-score is 0.944 (inactive). In the case of CCCUGCAUUUGUCAAUUAUTT against Hnrnpl, the z-score was -0.161 (inactive). Turning to GCCAAACGCAUCAUGGAAATT against Arglu1, the z-score was -0.59 (inactive).

On to GGUAAUGGCUCACUUAAUATT against Malt1, for which the z-score was -0.427 (inactive). With GGCUUUAGAGAAAGAAGUATT against Med4, the z-score is 1 (inactive). For the sequence CCCAAAUGAUUGGAUCUGUTT against Cd40lg, the z-score is 0.273 (inactive).

For CGAUGUUGAGGGAUUAUCUTT against Tstd2, the z-score is -2.25 (active). With GCAACGUGGUCUAUGAAUUTT against Disp2, the z-score was -0.694 (inactive). For the sequence GGUGAUCAGCAUGGUGGGUTT against Pold1, the z-score is 0.208 (inactive).
